# ± gives the standard deviation.
# T1: HaloTag-ATRX ADD domain (163-292)
# T1 chain: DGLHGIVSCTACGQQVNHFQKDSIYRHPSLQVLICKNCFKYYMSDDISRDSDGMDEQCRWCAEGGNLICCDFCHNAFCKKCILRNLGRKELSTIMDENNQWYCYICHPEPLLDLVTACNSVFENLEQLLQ
# Tests used:
# Test in all cases: peptide microarray binding signal (635 nm), min-max normalized on array (fraction of array maximum); higher = stronger binding
# [1] = biological target: T1, HaloTag-ATRX ADD domain (163-292)
# Procedure, shortened: (§1)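 Binding signal is the mean intensity of triplicate spots, min-max scaled within each library. Histone 13-mer peptide–cellulose conjugates were spotted in triplicate on nitrocellulose with a Cy3 tracer and blocked overnight at 4°C. Probing lasted 1 h at 4°C, either with biotin-labelled HaloTag reader fusions (10 nM to 1 μM) and streptavidin-Alexa Fluor 647 or with rabbit histone antibodies (1:10,000 to 1:2,000) and anti-rabbit Alexa 647. An Axon GenePix 4000B read signal at 635 nm and misprints at 532 nm.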
# [2] = biological target: HaloTag-ING2 PHD (mouse Ing2 200-280)
# Procedure, shortened: as §1
# [3] = biological target: anti-H3K4me3 antibody ab8580
# Procedure, shortened: as §1
# [4] = biological target: anti-H3K9me3 antibody ab8898
# Procedure, shortened: as §1
# [5] = peptide region: H3 30-42, peptide modifications: H3K36ac H3K37me1, binder concentration: 1:2,000 dilution
# [6] = peptide region: H3 30-42, peptide modifications: H3K36ac H3K37me1, binder concentration: 1:10,000 dilution
# [7] = peptide region: H3 20-32, peptide modifications: H3T22ph H3K23me1, binder concentration: 1:2,000 dilution
# [8] = peptide region: H3 20-32, peptide modifications: H3T22ph H3K23me1, binder concentration: 1:10,000 dilution
# [9] = peptide region: H3 20-32, peptide modifications: H3R26me2s H3K27me1, binder concentration: 1:2,000 dilution
# [10] = peptide region: H3 20-32, peptide modifications: H3R26me2s H3K27me1, binder concentration: 1:10,000 dilution
# [11] = peptide region: H3 30-42, peptide modifications: H3K36me1 H3K37ac, binder concentration: 1:2,000 dilution
# [12] = peptide region: H3 30-42, peptide modifications: H3K36me1 H3K37ac, binder concentration: 1:10,000 dilution
# [13] = peptide region: H3 20-32, peptide modifications: H3R26me2a H3K27me3, binder concentration: 1:2,000 dilution
# [14] = peptide region: H3 20-32, peptide modifications: H3R26me2a H3K27me3, binder concentration: 1:10,000 dilution
binder,measurement,setting,value
PATGGVKKPHRYR [H3 30-42 P A T G G V Kac Kme P H R Y R],peptide microarray binding signal,"[1]; peptide region: H3 30-42, peptide modifications: H3K36ac H3K37me1, binder concentration: 50 nM",0.00235 ± 2.8e-05
same,peptide microarray binding signal,"[1]; peptide region: H3 30-42, peptide modifications: H3K36ac H3K37me1, binder concentration: 500 nM",0.00586 ± 0.00013
same,peptide microarray binding signal,"[2]; peptide region: H3 30-42, peptide modifications: H3K36ac H3K37me1, binder concentration: 10 nM",0.00418 ± 0.00019
same,peptide microarray binding signal,"[2]; peptide region: H3 30-42, peptide modifications: H3K36ac H3K37me1, binder concentration: 100 nM",0.0056 ± 0.00056
same,peptide microarray binding signal,[3]; [5],0.00253 ± 0.00052
same,peptide microarray binding signal,[3]; [6],0.00177 ± 5.8e-05
same,peptide microarray binding signal,[4]; [5],0.0165 ± 0.003
same,peptide microarray binding signal,[4]; [6],0.00265 ± 6.2e-05
LATKAARKSAPAT [H3 20-32 L A Tph Kme A A R K S A P A T],peptide microarray binding signal,"[1]; peptide region: H3 20-32, peptide modifications: H3T22ph H3K23me1, binder concentration: 50 nM",0.012 ± 0.0014
same,peptide microarray binding signal,"[1]; peptide region: H3 20-32, peptide modifications: H3T22ph H3K23me1, binder concentration: 500 nM",0.0173 ± 0.0019
same,peptide microarray binding signal,"[2]; peptide region: H3 20-32, peptide modifications: H3T22ph H3K23me1, binder concentration: 10 nM",0.0223 ± 0.0014
same,peptide microarray binding signal,"[2]; peptide region: H3 20-32, peptide modifications: H3T22ph H3K23me1, binder concentration: 100 nM",0.0368 ± 0.0079
same,peptide microarray binding signal,[3]; [7],0.00793 ± 0.0012
same,peptide microarray binding signal,[3]; [8],0.0102 ± 0.0018
same,peptide microarray binding signal,[4]; [7],0.00538 ± 0.00068
same,peptide microarray binding signal,[4]; [8],0.003 ± 9.2e-05
LATKAARKSAPAT [H3 20-32 L A T K A A Rme2s Kme S A P A T],peptide microarray binding signal,"[1]; peptide region: H3 20-32, peptide modifications: H3R26me2s H3K27me1, binder concentration: 50 nM",0.00511 ± 6.7e-05
same,peptide microarray binding signal,"[1]; peptide region: H3 20-32, peptide modifications: H3R26me2s H3K27me1, binder concentration: 500 nM",0.00771 ± 0.00038
same,peptide microarray binding signal,"[2]; peptide region: H3 20-32, peptide modifications: H3R26me2s H3K27me1, binder concentration: 10 nM",0.0191 ± 0.00015
same,peptide microarray binding signal,"[2]; peptide region: H3 20-32, peptide modifications: H3R26me2s H3K27me1, binder concentration: 100 nM",0.02409 ± 0.00015
same,peptide microarray binding signal,[3]; [9],0.00608 ± 0.0005
same,peptide microarray binding signal,[3]; [10],0.00845 ± 0.00053
same,peptide microarray binding signal,[4]; [9],0.00384 ± 0.00014
same,peptide microarray binding signal,[4]; [10],0.00283 ± 4.9e-05
PATGGVKKPHRYR [H3 30-42 P A T G G V Kme Kac P H R Y R],peptide microarray binding signal,"[1]; peptide region: H3 30-42, peptide modifications: H3K36me1 H3K37ac, binder concentration: 50 nM",0.00263 ± 0.00011
same,peptide microarray binding signal,"[1]; peptide region: H3 30-42, peptide modifications: H3K36me1 H3K37ac, binder concentration: 500 nM",0.0039 ± 5.6e-05
same,peptide microarray binding signal,"[2]; peptide region: H3 30-42, peptide modifications: H3K36me1 H3K37ac, binder concentration: 10 nM",0.00298 ± 3.3e-05
same,peptide microarray binding signal,"[2]; peptide region: H3 30-42, peptide modifications: H3K36me1 H3K37ac, binder concentration: 100 nM",0.00354 ± 8.3e-05
same,peptide microarray binding signal,[3]; [11],0.00145 ± 6.2e-05
same,peptide microarray binding signal,[3]; [12],0.00137 ± 5.4e-05
same,peptide microarray binding signal,[4]; [11],0.00163 ± 7.6e-05
same,peptide microarray binding signal,[4]; [12],0.00127 ± 2.5e-05
LATKAARKSAPAT [H3 20-32 L A T K A A Rme2a Kme3 S A P A T],peptide microarray binding signal,"[1]; peptide region: H3 20-32, peptide modifications: H3R26me2a H3K27me3, binder concentration: 50 nM",0.00539 ± 0.00011
same,peptide microarray binding signal,"[1]; peptide region: H3 20-32, peptide modifications: H3R26me2a H3K27me3, binder concentration: 500 nM",0.0116
same,peptide microarray binding signal,"[2]; peptide region: H3 20-32, peptide modifications: H3R26me2a H3K27me3, binder concentration: 10 nM",0.0206 ± 0.0011
same,peptide microarray binding signal,"[2]; peptide region: H3 20-32, peptide modifications: H3R26me2a H3K27me3, binder concentration: 100 nM",0.0261 ± 0.0021
same,peptide microarray binding signal,[3]; [13],0.0393 ± 0.004
same,peptide microarray binding signal,[3]; [14],0.0294 ± 0.0026
same,peptide microarray binding signal,[4]; [13],0.0809 ± 0.0092
same,peptide microarray binding signal,[4]; [14],0.052 ± 0.0034
